# In the library only some 2.1% were active in any assay of this set; here they are far more common.
# HIV Env fusion: inhibitors of HIV Env-mediated cell fusion; HeLa-JRFL Env/CEM21 cell fusion, luciferase; inhibition, % at 12.3 µM; 1.1% of 360,000 active;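 active = mean replicate inhibition score of at least 50 and every replicate individually at or above 50; inconclusive = only one of the two criteria met; inactive = mean below 50 and not all replicates reaching 50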;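 note: 0% = plate neutral controls and 100% = maraviroc near 300 nM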
# NSD2 HMT inh: inhibitors of human histone methyltransferase NSD2. inhibition, % at 12.5 µM. 0.54% of 310,000 active. NSD2 peptide methylation, AlphaScreen, 120 min. O96028; in the data active = inhibition above about 50%
# INS-1E GSIS act: GLuc luminescence reporter in INS-1E cells, primary screen for activators of glucose-dependent secretion of insulin; 0.61% of 370,000 active; AID 743287; activation, % at 16.6 µM; INS-1E GLuc reporter insulin secretion, 2-3 h;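 active = lowest replicate activation of at least 40%, so every replicate reaches that level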;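 note: 0% = median of neutral control wells and 100% = median of IBMX positive control wells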
# PGC1a acetyl inh: PGC1a acetylation modulation, inhibitor mode; inhibition, % at 15.6 µM; AID 651687; 0.17% of 350,000 active; U2OS PGC1a acetylation, AlphaScreen anti-acetyl-lysine; with virally co-expressed GCN5 acetyltransferase;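 active = every replicate shows inhibition of at least 40%; inconclusive = mean inhibition at least 40% but some replicate below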;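 note: 0% = neutral control wells and 100% = positive control wells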
# AF4-AF9 inh: blocks AF4 peptide binding to human AF9 | inhibition, % at 10 µM | AlphaScreen, biotin-AF4 peptide binding to FLAG-AF9 | P42568 | 0.47% of 350,000 active | AID 651704;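 active = every replicate reaching a set inhibition limit, whatever the replicate mean, cut at about 25% in these data; inconclusive = mean inhibition reaches that limit but some replicates miss it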;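 note: 0% = plate neutral control median and 100% = total signal loss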
# The depositor's hits bear a star; ? = inconclusive; / = not tested or not shown; [ ] = another dose, or the depositor's remark.
SMILES,HIV Env fusion,NSD2 HMT inh,INS-1E GSIS act,PGC1a acetyl inh,AF4-AF9 inh
O=C(COc1ccc2c3c(c(=O)oc2c1)CCC3)Nc1ccc(CCO)cc1,-7,-1,15,1,-1
O=C(COc1ccccc1)Nc1ccccc1NS(=O)(=O)c1cccs1,21,0,-7,/,-2
CC(=O)COc1ncnc2c(Cl)cc(Cl)cc12,-14,0,4,/,-1
CCOc1ccccc1N1CN(CC)CNC1=S,/,-1,/,7,/
C#CCOCCOCCOCCNc1nc(N2CCN(C(=O)Cn3cc(CCCCN)nn3)CC2)nc(N2CCN(C(=O)[C@H]([C@@H](C)CC)n3cc(CCCCN)nn3)CC2)n1,11,/,18,-13,26*
O=C(c1ccc2c(c1)OCO2)N1CCc2ccccc2C1,-40,10,81*,14,/
CNc1nc(-c2ccccc2)[n+](-c2ccc(C)cc2)s1,/,4,176*,/,/
CO[C@@H]1CN(C)C(=O)c2ccc(NC(=O)C3CC3)cc2OC[C@@H](C)N(C(C)=O)C[C@H]1C,/,/,1,/,-3
Cc1ccc(NC(=O)CC2SC3=NCCN3C2=O)cc1 (stereo not given),-77,-4,/,/,/
COc1ccc(Nc2oc(-c3ccc(Cl)cc3)nc2C#N)cc1,-199,1,/,-7,/
COc1ccccc1N1CCN(Cc2ccc(O)c3ncccc23)CC1,75*,27,-26,35,/
CO[C@H]1CN(C)C(=O)c2ccc(NC(=O)C3CCC3)cc2OC[C@@H](C)N(CC2CCCCC2)C[C@@H]1C,58*[16.7 µM],/,-39,-21,3
CCN(CC)Cc1c(C(=O)N/N=C(\C)c2ccncc2)nnn1-c1nonc1N,-10,-2,-7,/,43*
O=C(O)C1CCCN(S(=O)(=O)c2ccccc2)C1 (stereo not given),1,-4,3,-4,0
CCOc1ccc(/C=N/NC(=S)Nc2c(C)cccc2C)cc1,-3,-5,/,3,/
COC(=O)CC1(C(=O)OC)Oc2ccc(Br)cc2C(=O)N1c1cccc(Cl)c1Cl (stereo not given),65*,-6,-1,/,1
COC(=O)C1=C(C)N(Cc2ccc(F)cc2)C(=S)NC1c1ccc(Cl)cc1 (stereo not given),59*,/,-3,/,/
CN(C)C(=O)C[C@@H]1CC[C@H](NC(=O)Nc2cccc(F)c2)[C@H](CO)O1,-7[16.7 µM],/,-6,0,-2
COCC(=O)Nc1ccc2c(c1)C(=O)N(C)C[C@H](OC)[C@H](C)CN(C)[C@@H](C)CO2,-2[16.7 µM],/,9,-9,1
Clc1ccc(-c2csc3ncnc(NCCN4CCOCC4)c23)cc1,63*,-1,/,17,/
O=C(CNC(=O)c1cccs1)NCC(=O)OCc1ccccc1Br,-3,-3,1,-1,-1
Cc1ccc2c(c1)N(C(C)C(=O)NCc1ccccn1)C(=O)CO2 (stereo not given),-16,-5,32,/,-3
C[C@H](CO)N1C[C@H](C)[C@H](CN(C)Cc2ccc(Oc3ccccc3)cc2)Oc2ccc(N(C)C)cc2C1=O,8[16.7 µM],/,-25,-14,52*
Cc1cc(=O)n2[nH]c(-c3ccc(F)cc3)nc2n1,-120,-2,/,5,/
CCOc1ccccc1NC(=O)c1ccc2ccccc2c1,-5,-3,14,88*,-8
SMILES,HIV Env fusion,NSD2 HMT inh,INS-1E GSIS act,PGC1a acetyl inh,AF4-AF9 inh
Cc1ccc2c(c1)nnn2C1CCN(S(=O)(=O)c2ccc(C(=O)O)cc2)CC1,-1,0,11,/,0
CCOC(=O)C1CCN(c2ncnc3cc(OC)c(OC)cc23)CC1,9,0,-46,3,5
Oc1cccc2cc(Nc3ccccc3)cnc12,/,/,-11,28,30*
C[C@H](CO)N1C[C@H](C)[C@H](CN(C)Cc2ccccc2)Oc2c(NC(=O)C3CC3)cccc2C1=O,/,/,-3,6,-5
Cc1nc2c(-c3ccc(F)cc3)c(C)nn2c(C)c1CCC(=O)N1CCN(c2ccccc2)CC1,37,/,-7,2,2
CCOC(=O)c1cnc2ccc(OCC)cc2c1NCc1ccccc1OC,95*,-2,-16,/,/
CC(=O)c1ccc(N2CCN(S(=O)(=O)c3ccc(-c4cc(C)no4)s3)CC2)cc1,-14,43,-2,9,-3
Cn1c(=O)[nH]c(=O)c2c1nc(N/N=C/c1cccnc1)n2Cc1ccc(Cl)cc1,15,0,-1,23,1
N#Cc1sc2nc(C3CC3)cc(-c3ccccc3)c2c1N,-21,-1,49*,-16,-8
OCC1OC(Oc2c(Br)cc(Br)cc2Br)C(O)C(O)C1O (stereo not given),/,-1,-15,63*,-1
COC(=O)c1c(C)[nH]c(C(=O)/C=C/c2ccccc2)c1C,/,3,56*,/,/
CCN(CC)CCN1CCn2c3c(c4cc(C)ccc42)CCCC31 (stereo not given),10,17,0,/,27*
O=[N+]([O-])c1ccccc1S(=O)(=O)Nc1cccc(-c2ccc3nncn3n2)c1,10,-1,89*,20,0
COc1ccc(C2c3c(-c4ccccc4O)n[nH]c3C(=O)N2Cc2ccco2)cc1OC (stereo not given),10,3,11,15,12
O=C(CCCNS(=O)(=O)c1cccs1)N1CCN(c2cccc(Cl)c2)CC1,71*,/,-6,-1,/
COc1ccc(Nc2c(CCc3ccccc3)nc3nc(C)cc(C)n23)cc1,85*,/,1,/,12
CCc1nc2c(OCc3ccccc3C(=O)OC)cccn2c1N(C)C(=O)c1ccncc1,0,-3,117*,8,2
CCn1c(SCC(=O)N2CCN(c3ccccc3)CC2)nnc1-c1cc2cc(Cl)ccc2o1,68*,2,/,6,/
C=CCN1C(=O)N(CC=C)c2cccc3cccc1c23,9,0,-6,0,6

# Screening data deposited in PubChem BioAssay by Broad Institute.
